Source: PubChem BioAssay (several laboratories)
HSF1 inh: HSF1 inhibitors in luciferase reporter cells, primary screen, cell-based, NIH3T3, luminescence. NIH3T3-HGL HSE-luciferase, MG132-induced, luminescence 8 h; active compounds read low. activity change, negative = inhibition, % at 7.5 µM (by protocol). 300,000 compounds, 0.77% hits. AID 2098, 2009;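 active = more than half of replicate wells show activity change below -50%, luminescence cut by over half; inconclusive = some wells, but at most half, below -50%; inactive = no replicate well below -50%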;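 note: luciferase reports HSF-1 transcriptional activity via heat shock element; 0% = median of DMSO wells and -100% = zero luminescence signal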
MPTP inh: mitochondrial permeability transition pore inhibitors, primary screen, biochemical, isolated mouse mitochondria, absorbance; inhibition, % at 10 µM; 360,000 compounds, 1.4% hits; Ca2+ swelling absorbance, 30 min;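 active = inhibition of 50% or more, scaled per plate between neutral and stimulator controls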;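 note: 0% = DMSO wells given calcium and 100% = 1 mM EGTA wells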
dFosB activator: activators of delta FosB homodimer, primary screen, biochemical, fluorescence polarization, TAMRA-CDK5 oligo, single point; AID 493131, 2011; Protein FosB (Mus musculus), P13346; activation, % at 25 µM; purified delta FosB; percent of positive-control signal above neutral wells; 340,000 compounds, 0.99% hits;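 active = mean activation above about 17%, with every replicate also reaching it, limit read from the data, passing the limit was not always enough; inconclusive = only one of the two conditions met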
Target sequence (P13346 whole entry, looked up): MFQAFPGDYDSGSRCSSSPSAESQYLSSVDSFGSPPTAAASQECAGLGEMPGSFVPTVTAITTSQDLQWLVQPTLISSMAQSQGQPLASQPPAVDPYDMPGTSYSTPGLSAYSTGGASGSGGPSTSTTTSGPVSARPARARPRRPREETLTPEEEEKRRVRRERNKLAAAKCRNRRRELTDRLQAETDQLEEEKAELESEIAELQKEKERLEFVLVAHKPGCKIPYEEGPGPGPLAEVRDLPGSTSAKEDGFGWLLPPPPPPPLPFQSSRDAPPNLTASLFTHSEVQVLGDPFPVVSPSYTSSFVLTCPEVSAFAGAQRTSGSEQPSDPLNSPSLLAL
HSF1 activator: HSF-1 activators, primary screen, NIH3T3-HGL cells, MG132 stress, luminescence, single point; 300,000 compounds, 1.7% hits; NIH3T3-HGL HSF-1 luciferase reporter, 8 h; 100% = twice DMSO control signal; AID 504408, 2011; activation, % at 9 µM;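 active = mean replicate activation of at least 50% with a set share of replicates each reaching 50%; inconclusive = only one of those two conditions met; inactive = mean below 50% and too few replicates reaching it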;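 note: 0% = median of the neutral control wells and 100% = twice that signal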
Platelet DG rel: inhibitors of platelet dense granule secretion, primary screen, cell-based, MLPCN, human platelets; human platelet-rich plasma, SFLLRN dense granule ATP release, luminescence; inhibition, %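 (compounds screened at 7.5 µM in platelet-rich plasma)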; 300,000 compounds, 0.22% hits; AID 1663, 2009;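 active = mean replicate score, as percent of positive control, at or above 50; inconclusive = mean below 50 but at least one replicate at or above 50; inactive = mean and every replicate below 50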
HSP90 inh: HSP90 inhibitors, primary screen, cell lysate, luminescence. Heat shock protein HSP 90 (rabbit reticulocyte lysate; luciferase refolding). Rabbit reticulocyte lysate, luciferase refolding luminescence, 3 h. inhibition, % at 5.6 µM. 290,000 compounds, 0.91% hits. AID 1789, 2009;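 active = inhibition above the screen-wide mean plus 3 SD, computed separately per campaign, cut at about 16% in these data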;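 note: 0% = DMSO wells and 100% = 60 µM geldanamycin wells; inhibitors lower the luminescence because luciferase stays unfolded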
* = called active by the depositor; u = inconclusive; x = no result given. An excerpt weighted towards active compounds, which were near 4.9% of everything screened.

SMILES	HSF1 inh	MPTP inh	dFosB activator	HSF1 activator	Platelet DG rel	HSP90 inh
Cc1ccc(-n2nnnc2CCl)cc1	-4	-2	7	3	6	4
O=C(c1ccccn1)N(Cc1ccco1)C1(C(=O)NC2CCCC2)CCCCC1	23	0	-2	61*	2	3
COc1cccc(/C=N/NC(=O)CNC(=O)/C=C\c2ccccc2)c1O	5	-3	58*	46	-3	-1
COc1ccc(O)c(/C=N/NC(=O)c2c(C)nnn2-c2nonc2N)c1	0	1	47*	2	0	1
COc1ccc(N2CC(C(=O)N[C@@H](CC(C)C)C(=O)NC3CCCC3)CC2=O)cc1 (stereo not given in full)	1	0	-1	-11	-20	0
NNc1nc(-c2ccccc2)nc(-c2ccccc2)c1Br	-4	0	-8	-7	2	x
Cc1ccc(S(=O)(=O)NC(C)(C)CN2CCC(Cc3ccccc3)CC2)cc1	5	8	-3	7	0	6
O=C(NCCC1=CCCCC1)c1ccc(Cl)c(S(=O)(=O)N2CCCCC2)c1	3	3	-12	26	-17	-1
O=C(/C=C/c1ccco1)NC(=S)Nc1cc(-c2nc3ccccc3s2)ccc1Cl	x	1	-8	x	x	-1
O=C(COc1ccc2c(c1)CCC2)NCc1ccccc1	-1	-16	-7	-4	-8	-9
CC(=O)Nc1cccc(NC(=O)C(=O)c2cn(CC(=O)N3CCCC3)c3ccccc23)c1	x	-1	x	x	x	x
COc1ccc(CSc2nnc(NC(C)=O)s2)cc1[N+](=O)[O-]	x	0	9	x	x	-2
COc1cc(NC(=S)N2CCCC2)cc(OC)c1	x	-1	-5	x	x	17*
Cc1ccc(OCC(=O)Nc2ccc3c(c2)nc(CCN2CCOCC2)n3C)cc1	25	2	7	32	4	0
Cc1ccccc1C(=O)Nc1ccccc1-c1nnn(CC(=O)Nc2ccc3c(c2)OCCO3)n1	2	13	31*	-5	-1	-2
COc1cc2c(cc1NC(=O)C(C)OC(=O)C1CC(=O)N(Cc3ccco3)C1)oc1ccccc12 (stereo not given)	35	1	1	74*	0	-3
CCOc1ccc(-c2nc3ccccc3c(=O)o2)cc1	24	-2	-7	55*	12	-3
CCOc1ccc(C2=Nc3ccc(Br)cc3C(c3ccc(N4CCOCC4)cc3)=NN2)cc1	17	2	-8	58*	-45	1
CC1(C)NC(=O)N(CCC(=O)Nc2cc(C(F)(F)F)ccc2Cl)C1=O	x	0	-5	x	x	x
N/C(=N\OC(=O)COc1ccc(Cl)cc1Cl)c1ccccn1	28	0	-13	74*	8	13
CCN(CC)C(=O)C1=C(C)N(Cc2ccc(C(C)(C)C)cc2)C(=O)C(CC(=O)NC2CC2)C1 (stereo not given)	x	-1	x	x	x	x
Nc1c(C(=O)c2ccc(Cl)cc2)sc2nsc(SCCN3CCOCC3)c12	5	12	-17	20	-4	2
O=C1CCC(C(=O)OCC(=O)Nc2ccc(SC(F)F)cc2)=NN1	x	-1	x	x	x	x
CN(C)CCNC(=O)/C(=C/c1ccc(-c2ccc(Cl)cc2Cl)o1)NC(=O)c1ccccc1	3	1	35*	23	9	0
O=C(NCCC(=O)N1CCC2(CC1)NCCc1[nH]cnc12)c1ccc(F)c(F)c1	-9	0	-5	-8	-1	-4
SMILES	HSF1 inh	MPTP inh	dFosB activator	HSF1 activator	Platelet DG rel	HSP90 inh
CC1=NN(c2ccc(C(=O)O)cc2)C(=O)/C1=C/c1ccc(-c2ccccc2F)o1	6	4	-3	0	2	1
CN(C(=O)c1ccc(F)cc1)c1ccc(OCC(=O)Nc2ccccc2C(=O)O)cc1	x	0	-3	x	x	x
CC(C)CCNC(=O)CCc1nnc2ccc(N3CCC(C)CC3)nn12	3	-2	-5	9	14	2
CS(=O)(=O)c1ccc(C(=O)OCc2nnc(-c3ccc(Cl)cc3)o2)cc1[N+](=O)[O-]	-96*	-1	1	-95	-5	-1
Cc1c(/C=N/Nc2nc3ccccc3[nH]2)c2ccccc2n1C	263	1	78*	332*	5	3
CCCNC(=O)NC1C(NC(=O)NCCC)N(C)C(=O)N1C (stereo not given)	-57*	0	0	-68	-1	0
COc1cc(C(=O)O[C@H]2CC(C)=CC[C@@]3(C)CC[C@@](O)(C(C)C)[C@H]23)ccc1O	4	3	-16	-6	-4	2
CC(=O)Nc1ccccc1-c1nnn(CC(=O)Nc2ccc3c(c2)OCCO3)n1	-6	0	0	-3	-2	-4
Cn1c(=O)c2c(ncn2CC(=O)N/N=C/C=C/c2ccccc2)n(C)c1=O	4	0	2	-6	2	1
COc1ccc2cc(/C=C/C(=O)N3CCN(CC(=O)N4CCCCCC4)CC3)ccc2c1	22	0	0	61*	-7	-2
O=C(COC(=O)c1ccc(S(=O)(=O)N2CCOCC2)cc1)NCc1ccco1	x	-1	x	x	x	x
CCc1ccc(NC(=O)c2cnc(SC)nc2C)cc1	8	0	1	9	4	-2
O=C(Nc1ccc2[nH]ccc2c1)c1cccs1	20	0	-1	58*	18	3
COCCN(C(=O)c1ccc2c(c1)S(=O)(=O)N=C1CCCCCN12)c1c(N)n(CC(C)C)c(=O)[nH]c1=O	x	-3	-4	x	x	x
Cc1cc(NS(=O)(=O)c2ccc(NC(=O)c3ccc([N+](=O)[O-])cc3)cc2)nc(C)n1	x	0	x	x	x	x
O=C(Cn1nnc(-c2ccc(Cl)cc2)n1)NCc1ccco1	0	1	6	14	2	-1
CC1CCN(Cc2c(C(=O)N/N=C/c3cc(Br)ccc3O)nnn2-c2nonc2N)CC1	-21	-1	134*	-31	13	-2
COc1ccc(C(=O)n2nc(C)cc2Nc2ccccc2)cc1	16	-6	-7	52*	-1	0
O=C(c1ccccc1)c1c2c(cc3sc4ccccc4[n+]13)-c1cccc3cccc-2c13	x	45	22*	x	x	11
COc1ccc(-c2nc(-c3ccccc3)c(-c3cccs3)[nH]2)cc1OC	16	3	-14	51*	-2	1
CN(/C(=N\S(=O)(=O)c1ccccc1)C(F)(F)F)c1ccccc1	-56*	-1	5	-64	-1	1
Cc1ccsc1C(=O)N1CCCC(CO)(Cc2ccccc2F)C1 (stereo not given)	3	-1	-7	18	6	-3
COc1ccc([C@H]2CC(=O)C[C@@H](CCn3cc(CCc4ccccc4)nn3)O2)cc1	x	0	x	x	x	x
